The results in this text go back to ChEMBL document CHEMBL5308504, “Tm Shift (DSF) assay results for EUbOPEN Chemogenomics Library” (2023).

As usually defined, the ΔTm is the shift of the melting midpoint relative to a reference.

The structures appear in SMILES notation.

For assay [1], the target named is Bromodomain-containing protein 4 (Homo sapiens) (UniProt O60885). As to conditions: Compound concentration 20.0 uM, Protein concentration 2.0 uM, Result type QC Liability.
Assay [2] deals with T1, Transcription intermediary factor 1-alpha (Homo sapiens) (UniProt O15164).
T1 sequence (whole entry): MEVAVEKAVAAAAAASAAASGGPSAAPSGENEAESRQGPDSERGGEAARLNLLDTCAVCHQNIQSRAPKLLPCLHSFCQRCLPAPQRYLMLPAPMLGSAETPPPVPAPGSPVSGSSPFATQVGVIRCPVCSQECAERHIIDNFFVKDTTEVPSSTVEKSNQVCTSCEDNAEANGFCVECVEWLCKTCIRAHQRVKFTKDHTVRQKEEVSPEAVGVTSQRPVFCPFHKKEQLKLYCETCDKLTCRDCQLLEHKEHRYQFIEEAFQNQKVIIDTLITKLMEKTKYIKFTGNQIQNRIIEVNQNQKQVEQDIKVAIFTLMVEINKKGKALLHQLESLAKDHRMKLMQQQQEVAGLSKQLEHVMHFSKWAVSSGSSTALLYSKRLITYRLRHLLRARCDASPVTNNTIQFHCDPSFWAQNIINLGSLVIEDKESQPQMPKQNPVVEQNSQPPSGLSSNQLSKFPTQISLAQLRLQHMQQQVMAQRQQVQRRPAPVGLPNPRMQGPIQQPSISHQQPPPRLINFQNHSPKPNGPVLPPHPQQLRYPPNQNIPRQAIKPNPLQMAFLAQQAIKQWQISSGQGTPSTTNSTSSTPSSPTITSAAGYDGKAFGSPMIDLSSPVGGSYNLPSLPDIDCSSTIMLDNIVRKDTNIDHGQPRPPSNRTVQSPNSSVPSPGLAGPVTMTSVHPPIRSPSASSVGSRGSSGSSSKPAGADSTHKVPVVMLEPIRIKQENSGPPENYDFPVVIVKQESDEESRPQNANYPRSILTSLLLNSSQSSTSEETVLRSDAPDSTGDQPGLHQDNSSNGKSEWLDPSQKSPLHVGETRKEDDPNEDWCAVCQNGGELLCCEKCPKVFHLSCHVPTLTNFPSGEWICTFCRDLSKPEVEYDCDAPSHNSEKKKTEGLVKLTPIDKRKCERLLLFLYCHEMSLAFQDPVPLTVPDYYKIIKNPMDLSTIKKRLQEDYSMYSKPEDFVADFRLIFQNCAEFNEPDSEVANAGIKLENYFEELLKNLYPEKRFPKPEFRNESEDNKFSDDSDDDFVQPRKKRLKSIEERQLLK
As to conditions: Compound concentration 20.0 uM, Protein concentration 2.0 uM, Result type QC Liability.

Consider `COc1ccc(S(=O)(=O)N2CCOCC2)cc1Nc1ccc2c(n1)N(C1CCOCC1)[C@H](C)C(=O)N2C`, for which the ΔTm in assay [1] is 5.07 °C; in assay [2] it was -1.05 °C.
With `CCOC(=O)N1CCC(CN(Cc2ccc(Cl)cc2)Cc2ccc([N+](=O)[O-])s2)C1` (centres undefined), the results for the ΔTm in assay [1] and in assay [2] were -2.61 °C and -4.19 °C, respectively.
In the same order, the values of `COc1cc(Cl)c(C(=O)N[C@@H](CN[C@H]2CC[C@@H](N)CC2)Cc2ccc(C#N)cc2)cc1-c1ccc(CN[C@H](C)c2ccc(C)cc2)o1` are -1.12 °C and -2.42 °C.
On the same counts, the results for `C[C@@H]1Cc2c([nH]c3ccccc23)[C@@H](c2c(F)cc(/C=C/C(=O)O)cc2F)N1CC(C)(C)F` are 0.36 °C and -0.62 °C.
In the same order, the values of `CCN(C(=O)c1cc(F)ccc1Oc1cncnc1N1CC2(CCN(C[C@H]3CC[C@H](NS(=O)(=O)CC)CC3)CC2)C1)C(C)C` are -1.64 °C and -1.14 °C.
As for `O=C(Nc1ccc(Cl)c(-c2ccccn2)c1)c1cccc(COc2ccc(Br)cc2CNCCO)c1`, the ΔTm was -1.21 °C in assay [1] and -0.08 °C in assay [2].
As to `O=C(Nc1ccccc1C(=O)O)c1cc(S(=O)(=O)c2ccccc2)ccc1Cl`, the ΔTm in assay [1] was 2.09 °C; in assay [2] it was 0.36 °C.
On the same counts, the results for `CC(=O)O[C@H]1C(=O)[C@@]2(C)[C@H]([C@H](OC(=O)c3ccccc3)[C@]3(O)C[C@H](OC(=O)[C@H](O)[C@@H](NC(=O)c4ccccc4)c4ccccc4)C(C)=C1C3(C)C)[C@]1(OC(C)=O)CO[C@@H]1C[C@@H]2O` are -0.05 °C and -0.24 °C.
On the same counts, the results for `Cn1cc(-c2ccc(-c3cncc(Cl)c3N3CCC4(CCNC4=O)CC3)cc2)cn1` are 0.07 °C and -2 °C.
In the same order, the values of `O=C(O)C[C@H]1CC[C@H](c2ccc(NC(=O)c3nnc(Nc4ccc(F)c(F)c4)o3)cc2)CC1` are -0.2 °C and 0.52 °C.
Consider `CCCNc1ccc2ncc(-c3ccncc3)n2n1`, for which the ΔTm in assay [1] was -0.06 °C; in assay [2] it was -2.61 °C.
On the same counts, the results for `O=C(Cc1ccccc1[N+](=O)[O-])Nc1ccc(-c2ccc(C(O)(C(F)(F)F)C(F)(F)F)cc2F)cc1` are -0.72 °C and 0.45 °C.
In the same order, the values of `NCCCc1c(C(=O)O)[nH]c2ccc(C(=O)Nc3ccccc3)cc12` are -2.73 °C and -4.02 °C.
In the same order, the values of `COC(=O)c1sccc1S(=O)(=O)Nc1ccc(Nc2ccccc2)cc1OC` are -3.85 °C and 0.59 °C.
With `COc1ccc(CSc2nnc(-c3ccc4ncsc4c3)o2)cc1C(F)(F)F`, the results for the shift in melting temperature (ΔTm) in assay [1] and in assay [2] were -5.83 °C and -2.33 °C, respectively.
In the same order, the values of `CN(c1ccc(C(F)(F)F)cc1)S(=O)(=O)c1ccc(C(=O)Nc2nc(-c3ccccn3)cs2)cc1` are 6.63 °C and 18.6 °C.
As to `CC(=O)c1ccc2c(c1)/C(=C(/NC1CCN(C)CC1)c1ccc3c(c1)OCO3)C(=O)N2`, the results for the ΔTm in assay [1] and in assay [2] were -0.52 °C and 0.21 °C, respectively.
For the molecule `Nc1ncc2c(n1)-c1c([nH]c3ccc(C4=CCOCC4)cc13)CCC2`, the results for the ΔTm in assay [1] and in assay [2] were -0.2 °C and 0.27 °C, respectively.
In the same order, the values of `Clc1ccc(-c2nc3sccn3c2/C=N/OCc2ccc(Cl)c(Cl)c2)cc1` are -1.58 °C and -1.95 °C.
On the same counts, the results for `CN[C@@H](C)C(=O)N[C@H](C(=O)N1CCC[C@H]1C(=O)N[C@@H]1CCCc2ccccc21)C1CCCCC1` are -2.83 °C and -1.41 °C.
On the same counts, the results for `CN[C@@H](C)C(=O)N[C@H]1CN(C(=O)CC(C)C)CC[C@H]2CC[C@@H](C(=O)NC(c3ccccc3)c3ccccc3)N2C1=O` are -2.41 °C and -2.26 °C.
Regarding `CC(F)(F)CN1C(=O)c2[nH]nc(-c3cccc4[nH]c(=O)oc34)c2C1c1ccc(Oc2cc(C(F)(F)F)cc(C(F)(F)F)c2)cc1` (centres undefined), the ΔTm in assay [1] is -1.07 °C; in assay [2], -1.2 °C.
As to `O=C(Nc1ccc(N2CCC(C(=O)N3CCOCC3)CC2)cc1)c1cnc(Oc2ccccc2)nc1`, the ΔTm is -0.8 °C in assay [1] and -0.59 °C in assay [2].
In the same order, the values of `COc1cc(C(=O)NCCOCCOCCOCCC(=O)Nc2cccc3c2C(=O)N(C2CCC(=O)NC2=O)C3=O)ccc1Nc1ncc(C(F)(F)F)c(Oc2cccc3c2C(=O)CC3)n1` (centres undefined) are -4.34 °C and 0.52 °C.
In the same order, the values of `Cc1cc(OC2CCS(=O)(=O)CC2)cc(C)c1-c1cccc(COc2ccc(C(=O)O)c(F)c2)c1` are -3.26 °C and -2.6 °C.
On to `CC(C)(C)c1cnc(CSc2cnc(NC(=O)C3CCNCC3)s2)o1`, for which the values for the ΔTm in assay [1] and in assay [2] were 0.24 °C and -1.61 °C, respectively.
In the same order, the values of `CN(C)[C@H]1CCN(c2cc(C(F)(F)F)c(C#N)c(Nc3cccc(CCC(=O)O)c3)n2)C1` are -0.8 °C and 0.26 °C.
As for `Cc1cn(CCN2CCN(c3ccccc3-c3cc(C#N)cc(C(=O)NCCCN4CCCC4)c3)CC2)c2ccccc12`, the ΔTm in assay [1] is -2.78 °C; in assay [2], -1.92 °C.
On the same counts, the results for `CCOCCn1cc(C(=O)Nc2ccc(-n3nc(-c4cccnc4)cc3C(F)(F)F)cn2)ccc1=O` are -2.09 °C and 0.27 °C.
In the same order, the values of `CCn1ccc(Nc2ncc3c(n2)-c2c(nn(C)c2-c2ccc(-c4cnn(C)c4)cc2Cl)CC3)n1` are -1.73 °C and -2.64 °C.
In the same order, the values of `O=C(O)c1ccnc(N2CC(O)(c3ccc(OCc4c(-c5c(Cl)cccc5Cl)noc4C4CC4)cc3Cl)C2)c1` are -4.33 °C and -1.77 °C.
For the molecule `CN1CCN(c2ccc(/C=C(\C#N)c3ccccc3Br)cc2)CC1`, the figures for the ΔTm in assay [1] and in assay [2] were -4.31 °C and -4.7 °C, respectively.
In the same order, the values of `CCCCC(C)(O)C/C=C/[C@H]1[C@H](O)CC(=O)[C@@H]1CCCCCCC(=O)O` (some centres undefined) are -1.42 °C and -0.79 °C.
In the same order, the values of `O[C@]1(C(F)(F)F)CCCC[C@H]1Nc1ccc(F)cc1` are -1.92 °C and -2.51 °C.
`O=C(CNC(=O)c1ccc(-c2ccccc2)cc1)NC1CCCc2ccccc21` (centres undefined): the ΔTm in assay [1] is -5.93 °C; in assay [2] it was 2.55 °C.
In the same order, the values of `Cc1cc2c(-c3ccco3)cnc(N[C@H]3CCN(C)C[C@@H]3C(=O)NC3CCCCC3)c2[nH]c1=O` are 3.29 °C and -2.71 °C.
In the same order, the values of `N[C@@H]1CCCC[C@H]1Oc1ccc2ncc(-c3cc4ccccc4o3)n2n1` are -0.47 °C and -0.16 °C.
